Compound activity deposited in PubChem BioAssay by National Center for Advancing Translational Sciences (NCATS).
Only some compounds are listed: those with a hit (about 1.8% of all), similar ones and a draw of the others.
12-LOX inh = ALOX12 (human) lipoxygenase inhibition; P18054; purified 12hLO, xylenol orange hydroperoxide absorbance; 580,000 compounds, 1.1% hits; Potency, µM (top dose mostly 108 µM), usual class: inhibitors
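Purified human 12hLO at 150 nM in 25 mM Hepes, 0.01% Triton X-100, pH 7.0, preincubated 15 min at room temperature with compound. Reaction started with 40 uM arachidonic acid, 30 min at room temperature. Hydroperoxide measured by Fe-xylenol orange, 573/405 nm absorbance ratio.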
A-T KAP1 phos = potential ataxia-telangiectasia treatments restoring KAP-1 phosphorylation. Potency, µM (top dose mostly 57.5 µM), most hits filed as activators. 320,000 compounds, 0.19% hits. AID 485349. F2112 A-T fibroblasts, KAP-1 phosphorylation AlphaLISA; neocarzinostatin DNA damage 30 min before lysis; note: nearly all actives have a fitted effect of over 45% in size
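hTERT-immortalized A-T patient fibroblasts (F2112), 500 cells/well in OPTI-MEM, 1% FBS, got compounds for 60 min, then NCS for 30 min at 37C. Lysates were then assayed for phospho-KAP-1 by AlphaLISA (anti-pKAP1 donor, anti-KAP1 acceptor beads), 6 hr at 25C.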
KCNH2 3.1 block = inhibitors of human KCNH2 3.1 potassium channel isoform; U2OS KCNH2 3.1, thallium flux FluxOr; stronger effect = lower value; activity change, % (tested at about 1.8 µM); 340,000 compounds, 0.95% hits; AID 720553;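 active = maximum activity change below -70%; inconclusive = maximum activity change from -70% to -50%; inactive = maximum activity change above -50%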;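 note: thallium influx rate constant from kinetic fluorescence after stimulation buffer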
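We transduce U2OS cells with the mutant 3.1 virus, culture them overnight, load FluxOr with Red40 quencher for 45 min, then add stimulation buffer and read kinetically for 2 min to derive a normalized rate constant.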
KCNH2 WT inh = inhibitors of human wildtype KCNH2 potassium channel. U2OS, BacMam KCNH2, thallium flux FluxOr; stronger effect = lower value. activity change, % at 1.84 µM. 340,000 compounds, 0.37% hits. AID 720551;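 active = maximum activity change below -70%; inconclusive = maximum activity change between -70% and -50%; inactive = maximum activity change above -50%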
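U2OS cells were transduced with wild-type KCNH2 virus (2.03 x 10^8 / mL) for 4 h at room temperature, then cultured overnight at 37 C. Thallium flux was read with FluxOr dye. Rate constants were normalized to DMSO controls.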
Numbers stand for hits; . = inactive; ? = inconclusive; / = no result given; ! = not confirmed by another sample; [ ] = remark or other dose. Unless noted, calls come from the whole dose curve; as a rule, active = well fitted curve in the direction sought with a large enough effect; inconclusive = small, poorly fitted or top-dose-only effect, or another doubt; inactive = no such curve, though single readings can be large; an effect the other way counts as inactive or inconclusive.

SMILES	12-LOX inh	A-T KAP1 phos	KCNH2 3.1 block	KCNH2 WT inh
NNCCc1ccccc1	5.44µM!	.	.	.
CN1CCN(c2cc(-c3ccoc3)ncn2)CC1	11µM	/	/	/
CCCN1CCN(C(=O)c2c(C)oc3c2CN(Cc2ccc(C)cc2)CC3)CC1	12.6µM	/	/	/
Cc1ccc(C(=O)COC(=O)C2CC(=O)N(c3nc(-c4cccc(Cl)c4)c(C)s3)C2)cc1 (centres undefined)	.	/	/	/
Cn1c(-c2ccccc2)c(C(=O)CCl)c2ccccc21	.	?	.	.
Cc1ccc(-n2c(-c3ccccc3)cc(/C=N/NC(=O)CC#N)c2-c2ccccc2)cc1	.	.	/	/
O=C(NC1CCCC1)c1cc2n(n1)CC(c1ccc3c(c1)OCO3)OC2 (centres undefined)	.	/	/	/
Cc1oc(-c2ccccc2)nc1CC(=O)Nc1ccc(Cl)cc1Cl	7.94µM	/	/	/
CCN(CCn1cccn1)C(=O)CCc1nnc(C2(c3ccc(Cl)cc3)CCC2)o1	.	.	-194	-137
CCCC(=O)Oc1c(Sc2ccc(Cl)cc2)c(C)nn1-c1ccccc1	44.7µM	/	/	/
Cc1cc(C)nc(NCC(O)CNc2ccccc2Cl)n1 (centres undefined)	39.8µM	.	.	.
Cc1ccc(-n2cccc2/C=C2/NC(=O)N(CC(=O)Nc3cccc(C)c3)C2=O)cc1	?	.	.	.
COc1ccc(C2C(C(=O)Nc3ccccc3OC)=C(C)Nc3nc(SC)nn32)cc1 (centres undefined)	.	/	/	/
COc1ccc(CNc2ncc(-c3ccc(Br)cc3)n2C)cc1OC	.	.	.	.
C/C(=N\N=C\c1ccccc1F)c1nnn(-c2nonc2N)c1C	.	.	-71	.
Cc1cc(NS(=O)(=O)c2ccc(Nc3nc(-c4ccc(C)c(C)c4)cs3)cc2)no1	4.47µM	/	.	.
CCCc1c(CC)c(=N)c2ccccc2n1C	5µM	.	.	.
N#Cc1c(-c2ccccc2)cc(C2CC2)nc1N	.	.	.	.
Cn1cc(CN2CCC(n3nccc3NC(=O)c3ccccc3Cl)CC2)c2ccccc21	.	.	.	-79
COc1cc2c(c(O)c1OC)-c1c(cc(OC)c(OC)c1OC)C[C@@H](C)[C@@H](C)C2	.	20µM	.	.
CN(CCc1ccccc1)C(=O)c1ccc(NC(=O)Cc2ccc(NC(=O)C3CCN(C(=O)C4CC4)CC3)cc2)cc1	?	/	-73.4	.
C#CCOCCOCCOCCNc1nc(N2CCN(C(=O)Cn3cc(CCCCN)nn3)CC2)nc(N2CCN(C(=O)[C@H](C)n3cc(CCCN=C(N)N)nn3)CC2)n1	/	.	/	/
CCOC(=O)C1(CCc2ccccc2)CCN(Cc2cnc(N(C)C)s2)CC1	.	.[11.5 µM]	-112.0	-86.2
CCOC(=O)/C(C#N)=C\c1ccc(N2CCN(C/C=C/c3ccccc3)CC2)cc1	.	.	-83	.
O=C(N[C@@H]1CN(Cc2ccc(F)cc2)C[C@H]1CO)c1ccccc1	12.6µM	/	/	/
SMILES	12-LOX inh	A-T KAP1 phos	KCNH2 3.1 block	KCNH2 WT inh
COc1ccc(CN[C@H](C)c2onc(C)c2C(=O)O)cc1	28.2µM	/	/	/
CCCCCC(=O)N1CC2(CC(c3cccc(NC(=O)COc4ccc(Cl)cc4)c3)=NO2)C[C@@H]1C(N)=O (some centres undefined)	.	.	-74.4	-90.9
CN(C)C(CNC(C(=O)Nc1ccc([N+](=O)[O-])cc1Br)c1ccccc1)c1ccccc1 (centres undefined)	.	.	-85	.
COc1ccc(S(=O)(=O)N(c2onc(C)c2Cl)S(=O)(=O)c2ccc(OC)c(OC)c2)cc1OC	18µM	.	.	.
CC(C)CCN1CCN(CC(c2ccccc2)c2ccccc2)CC1CCO (centres undefined)	.	.	-73.5	.
N#Cc1sc2nc(C3CC3)cc(-c3ccc(Cl)cc3)c2c1N	.	.	-72.1	.
CC(C)Oc1ccc(CNC(=O)CC(c2ccccc2)c2cc(Cl)ccc2O)cc1 (centres undefined)	.	.	.	.
CC(=O)Oc1c(Br)cc(N(C(C)=O)S(=O)(=O)c2ccccc2)c2ccccc12	13µM	.	.	.
C[C@@H]1CN([C@@H](C)CO)C(=O)c2cc(NC(=O)C3CC3)ccc2O[C@@H]1CN(C)C(=O)NC1CCCCC1	.	.	-100.1	.
Cc1cc(C)c2c(N)c(C(=O)NN3CC(=O)N(c4ccccc4)CC3=O)sc2n1	50µM	.	.	.
COc1ccccc1/C=C/C=c1\sc2nc(=O)c(Cc3ccccc3)nn2c1=O	?	.	-163	-140
O=C(CCCSc1nc2ccccc2[nH]1)N1CCN(c2ccc([N+](=O)[O-])cc2)CC1	?	.	-115.9	-105.2
CC(=O)Oc1ccccc1N(C(C)=O)S(=O)(=O)c1ccc2ccccc2c1	.	.	.	.
Cc1oc(-c2ccccc2)nc1CC(=O)Nc1cc(F)ccc1F	.	/	/	/
CCCn1nc(C(=O)OCc2nnc(C)o2)c2ccccc2c1=O	.	/	/	/
CSc1cccc(-n2ccnc2-c2cc3n(n2)CCCNC3)c1	.	/	/	/
CCNC(=O)N(C1CC1)C1CCOC2(CCN(C(=O)CCc3ccc(OC)cc3)CC2)C1 (centres undefined)	.	/	/	/
CCn1cnnc1CC1CCN(C(=O)C2CCCCC2)C1 (centres undefined)	.	/	/	/
C/C=C\C(=O)Nc1cccc(C2=NOC3(C2)C[C@@H](C(N)=O)N(C(=O)CCCCC)C3)c1 (some centres undefined)	.	.	.	-85
COc1ccc(S(=O)(=O)N(C(=O)c2ccco2)c2cc3sc(=O)oc3c3ccccc23)cc1	?	.	.	.
COc1cccc(C2C(C(=O)c3cccs3)=C(O)C(=O)N2c2cc(C)on2)c1 (centres undefined)	?	.	.	.
COc1cccc(OC)c1C(=O)Nc1ccc(-c2nc3ccccc3o2)cc1	40µM	/	/	/
Cn1ccc2cc3c(cc21)CCN3C(=O)Nc1cccnc1	9.7µM!	.	.	.
CC(/C=N/n1c(-c2ccncc2)n[nH]c1=S)=C\c1ccco1	7.1µM	.	.	.
Cc1ccc(/C=C/C(=O)c2ccccc2)o1	14.1µM	/	/	/
SMILES	12-LOX inh	A-T KAP1 phos	KCNH2 3.1 block	KCNH2 WT inh
CCOc1ccc(-c2[nH]nc3c2C(c2c(F)cccc2Cl)C(C#N)=C(N)O3)c(OCC)c1 (centres undefined)	.	/	/	/
Cn1c(-c2cccc([N+](=O)[O-])c2)cnc1NCc1ccc(C#N)cc1	?	.	.	/
CC1(C)Cc2sc3c(=O)n(Cc4ccccc4F)cnc3c2CO1	.	/	/	/
CC(=O)N1C(=O)/C(=C2\SC(=S)N(NS(=O)(=O)c3ccc(C)cc3)C2=O)c2ccccc21	45µM	.	.	.
COc1ccc(N2CCN(CC(O)COC(c3ccccc3)c3ccccc3)CC2)cc1 (centres undefined)	.	.	-104.9	?
CC(C)CNC(=O)c1cn(C2CCN(Cc3nc4ccccc4s3)CC2)nn1	.	/	/	/
